An excerpt weighted towards active compounds, which were near 6.8% of everything screened.
Autofluor 339 = intrinsic fluorescence of library compounds, ex339/em460 – biochemical, MLSMR library, data from DPM-DC assay, artefact control, profiling panel | compound autofluorescence, ex339/em460 nm, NADH buffer; active compounds read high; 1 = no-compound wells, NADH background | fluorescence fold increase at 10 µM | 65,000 compounds, 5.5% hits | AID 709;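 active = at 10 µM, mean starting fluorescence two-fold or more over control wells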;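 note: signal is the first read of a kinetic run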
Spn DPM-DC inh = blocks S. pneumoniae diphosphomevalonate decarboxylase; calls only at 10 µM; purified DPM-DC, PK/LDH coupled NADH fluorescence; 65,000 compounds, 0.49% hits;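 active = the 320 compounds with the highest percent inhibition in the single-dose primary screen, excluding strongly autofluorescent ones, cut at about 32% in these data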;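 note: kinetic rate of NADH fluorescence loss reporting ADP formed by the decarboxylase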
NADH coupling = inhibitors of enzymes used to reach an NAD/NADH endpoint; coupled PK/LDH NADH assays, four targets; IC50, µM (series often up to 10 µM), inactives show at the highest dose inhibition; 65,000 compounds, 0.02% hits; AID 774;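 active = single-dose screening hits from any of four coupled enzyme assays that gave an IC50 when retested across doses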;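 note: the DPM-DC format reads NADH fluorescence rather than 340 nm absorbance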
MK inhibit = S. pneumoniae mevalonate kinase inhibition; AID 555; inhibition, % at 10 µM; 65,000 compounds, 0.48% hits; purified MK, PK/LDH-coupled NADH absorbance 340 nm;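 active = ranked among the strongest by inhibition in the single 10 µM screen, a fixed top-ranked set picked for dose follow-up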
Abs 340nm = compound absorbs light at 340 nm; compound absorbance at 340 nm, fold over control; fold change at 10 µM; 65,000 tested, under 10 active;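 active = at 10 µM dose, initial 340 nm absorbance at least 2 fold that of control wells; inactive = change under 2 fold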;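 note: initial absorbance extrapolated from kinetic A340 decline of NADH oxidation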
Spn PMK inh = blocks S. pneumoniae phosphomevalonate kinase; inhibition, % at 10 µM; AID 539; 65,000 compounds, 0.49% hits; purified PMK, PK/LDH-coupled NADH absorbance 340 nm;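 active = top-ranked compounds by inhibition in the single 10 µM screen, taking a fixed number of the strongest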;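 note: 0% = full reaction with DMSO carrier and 100% = background rate without enzyme reaction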
Starred values were filed as active, the others as inactive; i = inactive; x = not tested or not shown; + = active, no number.

SMILES	Autofluor 339	Spn DPM-DC inh	NADH coupling	MK inhibit	Abs 340nm	Spn PMK inh
CCOc1cccc2sc(NC(=O)c3ccc(Br)s3)nc12	2.1*	x	1%	1	1.1	0
CCOC(=O)CN(C(=O)CSc1nnc(COc2ccc(OC)cc2)n1C)c1ccccc1	1.1	i	5%	3	0.96	12
CS(=O)(=O)N(CC(=O)Nc1cccc(F)c1)Cc1ccccc1	1	i	3%	10	0.98	3
O=C(NCc1ccco1)c1cc2nc(-c3ccc4c(c3)OCO4)cc(C(F)(F)F)n2n1	3.7*	x	13%	10	1	16
COc1ccccc1-c1cc(C(=O)Nc2cccnc2)no1	1.1	i	3%	1	1	8
O=C(O)c1cc(-c2ccco2)nc2ccc(Br)cc12	2.6*	i	14%	5	1.1	16
c1ccc(-c2nc3nc4ccccc4nc3n2Cc2ccco2)cc1	1.5	i	12%	16	1.1	15
COc1ccc(N2CCN(C(c3ccco3)c3sc4nc(C)nn4c3O)CC2)cc1 (stereo not drawn)	1	i	12%	8	1	27*
Cc1ccc(Cl)cc1N1CCN(Cc2nnnn2C2CCCCC2)CC1	1.1	i	8%	0	1	25*
COC(=O)c1[nH]c2ccc(C)cc2c1NC(=O)CN1CCN(c2ccc(F)cc2)CC1	2.2*	i	9%	8	1	8
COc1ccc2oc(=N)c(C(=O)Nc3ccccc3)cc2c1	1.2	i	7%	7	0.98	11
Cc1ccc2[nH]c(-c3ccccc3)cc(=O)c2c1	2.2*	x	7%	5	1.1	8
O=c1cc(O)c2c(=O)[nH]c(=O)n(-c3ccccc3)c2[nH]1	1.1	i	10%	4	1	25*
Cc1[nH]c2ccccc2c1SCC(=O)N1CCOCC1	1.1	i	7%	11	1	11
C=CCn1c(N)c(C(=O)OC(C)(C)C)c2nc3ccccc3nc21	2.5*	x	5%	8	0.98	7
O=C(CSc1nnc2ccccn12)NC(=O)NC1CCCCC1	1.1	i	8%	5	1	19
COc1ccc(NC(=O)NCCCN2CCCC2=O)cc1	1.1	i	12%	11	0.99	19
O=C(C1CCN(S(=O)(=O)c2ccc(F)cc2)CC1)N1CCOCC1	1.1	i	4%	3	1	6
OC1(c2cccc(C(F)(F)F)c2)CCN(c2ncnc3c2[nH]c2ccc(F)cc23)CC1	2.5*	i	4%	7	1.1	1
CCCCn1c(SCC(=O)Nc2ccc3c(c2)OCO3)nc2c1c(=O)n(C)c(=O)n2C	1	i	7%	6	0.99	16
Cc1ccc(-c2nnn(CC(=O)N(CC(=O)NC3CCCCC3)c3cnc4ccccc4c3)n2)o1	1.2	i	3%	13	0.98	4
COC(=O)c1ccc(C(=O)OC)c(NS(=O)(=O)c2ccc(NC(C)=O)cc2)c1	2.2*	x	3%	0	1.1	6
CCOC(=O)c1ccc(NC(=O)CCC(=O)OC)cc1	1.1	i	3%	5	1	5
CN(C)CCN1C(=O)C(=O)/C(=C(/O)c2ccc(OCc3ccccc3)cc2)C1c1ccncc1 (stereo not drawn)	1.2	i	1%	4	1	0
O=S(=O)(Nc1ccc(S(=O)(=O)N2CCCCC2)cc1)c1ccc(Br)s1	1.1	i	4%	5	1	8
SMILES	Autofluor 339	Spn DPM-DC inh	NADH coupling	MK inhibit	Abs 340nm	Spn PMK inh
Cc1[nH]c2ccc(Br)cc2c(=O)c1CN1CCCCC1	1.1	i	4%	4	1.1	8
COc1cc(-c2nc3cnccc3n2C)cc(OC)c1OC	1.1	+	20%	0	0.96	19
CCOC(=O)c1cccc(NC(=O)Cn2cnc3c2c(=O)n(C)c(=O)n3C)c1	1.2	i	3%	2	0.98	11
N#Cc1nc(-c2ccco2)oc1N1CCC(C(N)=O)CC1	3.9*	x	13%	11	1	14
CCc1nc(N)c(C#N)c(-c2ccccc2OC)c1C	2.3*	i	10%	5	1.1	15
O=C(NCc1cccs1)C1CCN(S(=O)(=O)c2cccc3cccnc23)CC1	1	i	3%	9	1	0
O=C(NC1CCCC1)c1ccc(S(=O)(=O)N2CCCC2)cc1	2.1*	i	2%	6	1	11
Cn1c(Cc2cccs2)nnc1SC/C=C/c1ccccc1	1	i	1%	4	1	0
Cc1cc(C)c2c(N)c(C(=O)Nc3nccs3)sc2n1	2.1*	x	5%	4	1.1	6
Cc1cc(NCCCN2CCOCC2)n2nc(C)c(-c3ccc(F)cc3)c2n1	1.6	i	8%	0	1.1	25*
O=C(O)c1nc2ccccc2nc1C(=O)O	1.1	i	0%	x	1	0
CC1(C(=O)N(c2ccccc2)C(C(=O)NC2CCCC2)c2ccccn2)CC(=O)N=C2C=CC=CN21 (stereo not drawn)	4.7*	x	12%	7	1.1	16
O=C(Nc1ccc(F)cc1)N1CCC(c2nc3c(nnn3Cc3cccc(Cl)c3)c(=O)[nH]2)CC1	0.97	i	22%	49*	1	9
CCCn1cnc2c(cnn2-c2ccc(F)cc2)c1=O	1	i	4%	6	0.97	27*
COc1ccc(CCn2c(N)c(S(=O)(=O)c3cccs3)c3nc4ccccc4nc32)cc1OC	1.5	+	21%	3	1.1	11
CCOC(=O)c1nc2sc3c(c2c(=O)[nH]1)CCCC3	2.5*	x	2%	2	1.1	8
O=C(O)CCN1C(=O)c2ccc(NC(=O)c3cccs3)cc2C1=O	3.6*	x	10%	12	1.1	8
Cc1nc(NC(=O)c2ccco2)sc1C(=O)Nc1ccc(Br)cc1	1.2	i	10%	0	1.2	25*
O=C(Oc1ccccc1)c1c(Cl)cccc1P(=O)(O)O	1	i	3%	0	1	8
CCn1c(COc2cccc3ccccc23)nnc1SCC(N)=O	0.98	i	4%	4	0.99	12
O=C(CCN1C(=O)c2ccccc2S1(=O)=O)Nc1nc2c(s1)CCCC2	1.1	i	3%	6	1.1	4
CCn1c(=O)c2cc(C(=O)NCCN3CCOCC3)sc2c2ccccc21	2.1*	x	3%	3	1.1	3
CS(=O)(=O)Nc1ccccc1C(=O)c1ccccc1	1.1	i	7%	15	1	7
C=CCn1c(C(C)NC(=O)COC)nc2ccccc21 (stereo not drawn)	1.1	i	4%	0	1	11
CCOC(=O)CC1C(=O)NCCN1C(=O)c1cc2c(=O)n3cccc(C)c3nc2s1 (stereo not drawn)	2.1*	x	10%	4	1.1	15
O=C(O)CNC1=NCCC1	1.1	i	5%	2	1	12

Assay outcomes from PubChem.
